In PubChem BioAssay (NCI) one finds growth inhibition data, which are given here for 21 compounds.

The panel holds about 79,000 compounds, 15% with a hit somewhere; the sample as a whole holds those more often. Unmarked numbers belong to inactive results. Activity calls are given as the source filed them. Rule as the data show it: active = growth inhibition above about 70%; inactive = the rest.

The nature of experiment [1]: NCI Yeast Anticancer Drug Screen. Data for the rad50 strain (AID 155).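 Also: 0% = growth of vehicle-only cultures of the same strain.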 The note with it: S. cerevisiae rad50 strain growth inhibition; at 50.0 µM; hits give high values. Summed up: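 DNA repair mutant yeast, compound exposure, growth read-out; inhibition is taken relative to vehicle.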
Experiment [2] is described as follows: NCI Yeast Anticancer Drug Screen. Data for the mec2-1 strain (AID 157). The note with it: S. cerevisiae mec2-1 strain, at 50.0 µM, hits give high values. The gist of the method:
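Strain: mec2-1 (DNA repair/cell cycle alteration). Compound exposure, then growth measured; inhibition expressed relative to vehicle.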

Experiment [3] in a line: NCI Yeast Anticancer Drug Screen. Data for the sgs1 mgt1 strain (AID 161).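 Also: 0% = growth of cultures given vehicle only.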 The conditions noted are these: S. cerevisiae sgs1 mgt1 strain, at 50.0 µM, hits give high values. Summed up: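 Genetically altered yeast, compound exposure, growth inhibition relative to vehicle.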
The nature of experiment [4]: NCI Yeast Anticancer Drug Screen. Data for the cln2 rad14 strain (AID 165).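 Also: 0% = growth equal to vehicle treated cultures.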 The note with it: S. cerevisiae cln2 rad14 strain, at 50.0 µM, hits give high values. Summed up:
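Compounds are applied to the cln2 rad14 yeast strain, and growth is then compared with that of vehicle-treated cultures to give inhibition.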

Experiment [5] can be described thus: NCI Yeast Anticancer Drug Screen. Data for the bub3 strain (AID 167). The conditions noted are these: S. cerevisiae bub3 mutant strain, at 50.0 µM, hits give high values. The gist of the method: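 In this screen, a yeast mutant lacking normal mitotic checkpoint function is challenged with compound. Relative growth versus vehicle gives the inhibition value.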
The nature of experiment [6]: NCI Yeast Anticancer Drug Screen. Data for the mlh1 rad18 strain (AID 175). The conditions noted are these: S. cerevisiae mlh1 rad18 strain growth inhibition; at 50.0 µM; hits give high values. The gist of the method:
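Read-out is yeast growth inhibition, calculated against vehicle-only controls. The compound was applied to a strain engineered with DNA damage repair alterations.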

Regarding `N#C/C(=C\N1CCNC1=S)C(=O)c1ccc2ccccc2c1`, the growth inhibition in experiment [1] was 23.1%; in experiment [2], 1.75%; in experiment [3], -1.7%; in experiment [4], 0.55%; in experiment [5] it was 14.7%; in experiment [6] it was 11.6%.

Regarding `Cc1cc([N+](=O)[O-])c(NCCOC(=O)c2ccc([N+](=O)[O-])cc2)c([N+](=O)[O-])c1`, the growth inhibition in experiment [1] is -24.1%; in experiment [2], -6.55%; in experiment [3], -10.9%; in experiment [4] it was -69.2%; in experiment [5] it was 2.8%; in experiment [6], -10.7%.

Turning to `COc1ccc2c3c([nH]c2c1[N+](=O)[O-])C(C)N(C)CC3` (stereo unspecified), the growth inhibition in experiment [1] was -0.1%; in experiment [2] it was 7.5%; in experiment [3], 21.1%; in experiment [4], 25.3%; in experiment [5], 0.8%; in experiment [6], 33.2%.

Turning to `COc1ccc(N=C(N)N2CCCc3ccccc32)cc1`, the growth inhibition in experiment [1] is -5.25%; in experiment [2] it was 17.9%; in experiment [3], 0.55%; in experiment [4], -84.9%; in experiment [5], 1.4%; in experiment [6] it was 0.4%.

Regarding `Cc1ccc(S(=O)(=O)N/N=C/C(C)C)cc1`, the growth inhibition was 14.2% in experiment [1]; -15.6% in experiment [2]; 4.75% in experiment [3]; 17.8% in experiment [4]; -14.8% in experiment [5]; 24.2% in experiment [6].

With `CC(C)[C@@H]1CC[C@@H](C)C[C@H]1OC(=O)/C=C1\C(C(=O)O[C@@H]2C[C@H](C)CC[C@H]2C(C)C)[C@H]2C=C[C@@H]1O2` (stereo partly specified), the growth inhibition in experiment [1] is -6.15%; in experiment [2], -13.6%; in experiment [3], -9.35%; in experiment [4], -25.1%; in experiment [5], -27.1%; in experiment [6] it was 6.5%.

As for `Cc1cccc(C)c1N=O`, the growth inhibition in experiment [1] was -6.25%; in experiment [2], -15.2%; in experiment [3], -7.45%; in experiment [4] it was 22.8%; in experiment [5] it was 1.15%; in experiment [6], -16.1%.

Turning to `OC(C1=C/C(=C\c2ccncc2)c2ccccc21)c1ccncc1` (stereo unspecified), the growth inhibition in experiment [1] was 84.7% (active); in experiment [2] it was 86.5% (active); in experiment [3] it was 96.8% (active); in experiment [4], 47.6%; in experiment [5], 86.3% (active); in experiment [6], 93% (active).

For `O=C(CC(c1ccccc1)C(Sc1ccccc1)(Sc1ccccc1)Sc1ccccc1)c1ccccc1` (stereo unspecified), the growth inhibition is 13.2% in experiment [1]; 15.3% in experiment [2]; 13.4% in experiment [3]; 3% in experiment [4]; -1.35% in experiment [5]; 7.25% in experiment [6].

In the case of `CC(=O)C(N=Nc1nc2ccccc2[nH]1)C(C)=O`, the growth inhibition in experiment [1] was 27.1%; in experiment [2] it was 14.1%; in experiment [3], -1.8%; in experiment [4], 15.2%; in experiment [5], 47.9%; in experiment [6] it was 32.5%.

Consider `Cc1nnc2c3[nH]c4ccccc4c3c(Cl)nn12`, for which the growth inhibition in experiment [1] was -3.3%; in experiment [2], -7.25%; in experiment [3] it was 3.55%; in experiment [4], -52.2%; in experiment [5], -10.8%; in experiment [6], -11.1%.

Consider `COC(OC)C1(c2ccccc2)NC(=O)N(Cc2ccccc2)C1=O` (stereo unspecified), for which the growth inhibition is 3.1% in experiment [1]; -10% in experiment [2]; -1.3% in experiment [3]; -49.5% in experiment [4]; 2.85% in experiment [5]; -9.65% in experiment [6].

With `Cc1cc(=O)c(C#N)c(C)o1`, the growth inhibition in experiment [1] is 6.65%; in experiment [2], 10.2%; in experiment [3], 19.4%; in experiment [4] it was -2.7%; in experiment [5], -1.95%; in experiment [6], 10%.

With `CCCCOS(=O)(=O)c1ccc([N+](C)(C)C)cc1`, the growth inhibition in experiment [1] was 3.9%; in experiment [2], 1.75%; in experiment [3], -10.6%; in experiment [4], 12.2%; in experiment [5], 0.6%; in experiment [6] it was -7%.

In the case of `O=C1NN(c2ccccc2)C(=O)C2C3c4ccccc4C(c4ccccc43)C12` (stereo unspecified), the growth inhibition was 2.45% in experiment [1]; -6.8% in experiment [2]; 0.7% in experiment [3]; -3.3% in experiment [4]; -2.4% in experiment [5]; 2.85% in experiment [6].

In the case of `CNC(=O)c1ccccc1C(=O)c1ccccc1OC`, the growth inhibition in experiment [1] was 7.5%; in experiment [2], -11.7%; in experiment [3], -3.05%; in experiment [4], -25.1%; in experiment [5] it was 17.4%; in experiment [6], 2.15%.

On to `COC(=O)C1CC2c3[nH]c4ccccc4c3CCN2C1` (stereo unspecified), for which the growth inhibition in experiment [1] was -4.85%; in experiment [2] it was -8.25%; in experiment [3] it was -17.1%; in experiment [4] it was -11.4%; in experiment [5], -4.1%; in experiment [6], -10.5%.

Consider `CCC1=CC(C=O)N(C(C)=O)c2ccccc21` (stereo unspecified), for which the growth inhibition is -2.85% in experiment [1]; 7.8% in experiment [2]; 7.2% in experiment [3]; 2.1% in experiment [4]; 1.95% in experiment [5]; -2.5% in experiment [6].

On to `c1ccc2[nH]c(CN3CCCCC3)cc2c1`, for which the growth inhibition in experiment [1] was 7.15%; in experiment [2], -10.1%; in experiment [3] it was -8.95%; in experiment [4], -18.8%; in experiment [5], -13.2%; in experiment [6] it was 11.8%.

With `CCCCCCCCOC1OC(COC(C)=O)C(OC(C)=O)C(OC(C)=O)C1OC(C)=O` (stereo unspecified), the growth inhibition in experiment [1] is -3%; in experiment [2], 3.75%; in experiment [3], -4.45%; in experiment [4], 6.75%; in experiment [5], -35.5%; in experiment [6] it was -6.95%.

On to `CCOP(=O)(OCC)C1(O)CC(n2cc(C)c(=O)[nH]c2=O)OC1CO` (stereo unspecified), for which the growth inhibition in experiment [1] is 7.3%; in experiment [2] it was 59.1%; in experiment [3] it was -15.2%; in experiment [4] it was 27.1%; in experiment [5], -5.05%; in experiment [6], -37.7%.
